“And” between values parts separate entries of the source, which are not always exact repeats. Equal values may be shown once. Compounds without any hit were thinned out: in the full panel of roughly 83,000, 20% have a hit.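 Growth was measured after 48 h exposure to one concentration of compound in 96-well plates. Values under 10 count as active.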 Values without a mark were called inactive. The source made the active and inactive calls. *1 amine or outer side, *2 acyl side, *3 side chain or, on linkers, in order; H or OH if unused. Where a SMILES comes first, the peptide text is derived from it. [ ]: non-standard residue; d: D form. The star is where a group is joined. X5 = CCC(=O)CC1CC(C)CC(C(=O)[*:2])N1[*:1]; X4 = CCCCCCCCC(C)C(=O)*; Aib = CC(C)(N)C(=O)O; X6 = CC(CN(C)CCO)N*
Assays:
Test in all cases: NCI-60 one-dose screen, 48 h (100 = growth as untreated, 0 = no growth, -100 = all killed)
HCT-15 colon = settings: 10 µM unless noted
HT29 colon = settings: 10 µM unless noted
SNB-75 CNS = settings: 10 µM unless noted
SNB-19 CNS = settings: 10 µM unless noted
U251 CNS = settings: 10 µM unless noted
PC-3 prostate = settings: 10 µM unless noted
SK-MEL-5 melanoma = settings: 10 µM unless noted
UACC-62 melanoma = system: UACC-62 melanoma
LOX IMVI melanoma = settings: 10 µM

Compound | growth (HCT-15 colon) | growth (HT29 colon) | growth (SNB-75 CNS) | growth (SNB-19 CNS) | growth (U251 CNS) | growth (PC-3 prostate) | growth (SK-MEL-5 melanoma) | growth (UACC-62 melanoma; 10 µM unless noted) | growth (LOX IMVI melanoma) | growth (UACC-62 melanoma; 10 µM) | growth (UACC-62 melanoma; 100 µM)
CCN(CC)CC(O)CNc1ccc(NCC2CO2)c2c1C(=O)c1ccccc1C2=O (configuration not stated) | -38.1% (active) | -42.9% (active) | -66% (active) | 3.77% (active) | -51.8% (active) | -28.4% (active) | -89.8% (active) | -73.5% (active) | -54.1% (active) | – | –
COC1=CC(=O)c2c(O)c3c(c(O)c2C1=O)CC(C)(O)OC3 (configuration not stated) | 0.909% (active) | -10.8% (active) | 41.8% | 7.01% (active) | 17.3% | 8.93% (active) | -92.4% (active) | -14.2% (active) | 11.4% | – | –
Cc1ccc(/C=C2\CNC/C(=C\c3ccc(C)cc3)C2=O)cc1 | -33.8% (active) | -35.8% (active) | 29% | -52.6% (active) | -63.4% (active) | 6.55% (active) | -96.7% (active) | -89% (active) | -69.2% (active) | – | –
CN(C)c1ccc2cc3c(cc2c1)Oc1ccccc1N3.[Cl][Zn][Cl] | 48.5% | 97.3% | 103% | 114% | 78.7% | 81.1% | 70.6% | 65% | 32% | – | –
COC1CC(C)C(OC)c2cc(O)cc(c2O)NC(=O)/C(C)=C/C=C\C(C)C(OC(N)=O)/C(C)=C\C(C)C1OC (configuration not stated) | 5.82% (active) | 5.88% (active) | 47.8% | 37.8% | 43.9% | 25.2% | -10.9% (active) | -27.6% (active) | 5.8% (active) | – | –
O=C(OC12CC3CC(CC(C3)C1)C2)c1ccc(NCc2cc(O)ccc2O)cc1 | -41.9% (active) | -19% (active) | -39.5% (active) | 5.17% (active) | -64.5% (active) | -16.5% (active) | -95.9% (active) | -73.4% (active) | -68.7% (active) | – | –
O=C(c1ccccc1)C(Br)C(Br)c1ccccc1 (configuration not stated) | 86% | -52.9% (active) | 96.9% | 102% | 68.6% | 55.3% | 107% | 108% | -55.3% (active) | – | –
Cc1cc(C(N)=O)cc(C)c1C(=O)OCCCl | 111% | 106% | 100% | 109% | 96.9% | 96.8% | 101% | 102% | 97.5% | – | –
Oc1cc(Cl)ccc1Cc1ccc(Cl)cc1O | 52% | 102% | 76.8% | 66.1% | 52.7% | 43.5% | 11.7% | 32.2% | 50.6% | – | –
CN1CCC(CN2c3ccccc3Sc3ccccc32)C1 (configuration not stated) | 83.9% | 45.8% | 57.7% | 98.1% | 91.1% | 63.6% | 76.6% | 90.4% | 76.5% | – | –
O=C(O)c1cccc2cccc(-c3c4ccc(=O)c(O)c-4oc4c(O)c(O)ccc34)c12 | 105% | 103% | 89.6% | 98.1% | 99.5% | 92.3% | 94.6% | 90.6% | 90% | – | –
CC(C)=CCCC(C)C1=C(O)C(=O)C(C)=CC1=O (configuration not stated) | 1.72% (active) | 83.6% | 113% | 98.7% | 81.3% | 90.8% | 88.7% | – | 59.1% | 103% | -98.4% (active) and -93.3% (active)
CCCCCCCCC(C)C(=O)N1CCCC1C(=O)N1C(CC(=O)CC)CC(C)CC1C(=O)NC(C)C(=O)NC(C)(C)C(=O)NC(C)(C)C(=O)NC(C(=O)NC(C)C(=O)NC(C)(C)C(=O)NC(C)(C)C(=O)NC(C)CN(C)CCO)C(C)CC (configuration not stated) (X4-P[X5]A[Aib][Aib]IA[Aib][Aib]-X6; configuration not given here) | -70.8% (active) | -84.2% (active) | -23.8% (active) | 1.03% (active) | -67.3% (active) | -7.35% (active) | -85.3% (active) | -66.1% (active) | -69.5% (active) | – | –
NC(=S)N/N=C\c1nccc2c(N)cccc12 | 29.6% | 37.9% | 13.6% | 30.1% | 17.8% | 46.6% | 10.8% | -29% (active) | 5.29% (active) | – | –
O=C1C=CC(=O)N1c1ccc(O)cc1 | 102% | 112% | 98.1% | 103% | 99.9% | 98.3% | 102% | 95.4% | 99.8% | – | –
COc1cc(NCc2ccc3nc(N)nc(N)c3c2C)cc(OC)c1OC (tested in a mixture with another compound) | 26.1% | 20% | 33.1% | 31.8% | 31.2% | 23.4% | 21.1% | 30.5% | 16.3% | – | –
NC(=Nc1nc(-c2ccccn2)cc2ccccc12)c1ccccn1 | 21.5% | 13.6% | 41% | 22.5% | 10.3% | 20.6% | -79.4% (active) | 3.59% (active) | -5.24% (active) | – | –
C/C=C/c1cc2c(c(=O)o1)C(=O)[C@@H](O)[C@H](C)O2 | -25.4% (active) | 13% | -23.4% (active) | 94.9% | 40.4% | 11.3% | 95.2% | 80.5% | 25.2% | – | –
O=C(O)c1cc2c(s1)C(=O)c1sccc1C2=O | -59.3% (active) | 65.8% | -91.6% (active) | -2.34% (active) | 30.4% | 56.5% | -100% (active) | 51% | -72.5% (active) | – | –
Cc1ccc(Nc2ccc(O)c3c2C(=O)c2c(O)ccc(Nc4ccc(C)cc4)c2C3=O)cc1 | 94.8% | 106% | 99.4% | 91.6% | 99.8% | 90.7% | 91.7% | 105% | 96.9% | – | –
CC1=CC(=O)C=CC1(C)C(Cl)(Cl)Cl (configuration not stated) | 97.3% | 83.1% | 109% | 92% | 83.1% | 92.9% | 103% | 95.7% | 93% | – | –
CCCCC(C=O)(C=C=C(C)C)CC (configuration not stated) | 98.2% | 109% | 87.3% | 102% | 96.8% | 92.6% | 104% | 95.8% | 96.8% | – | –
NCCCN(CCCN)CCCNCc1c2ccccc2c(CNCCCN(CCCN)CCCN)c2ccccc12 | 110% | 91.9% | 104% | 106% | 115% | 90.8% | 98.6% | 98.2% | 99.8% | – | –
CCCCCCCCCCCCCCCCCC1=NCCCN1CCO | 94% | 101% | 105% | 101% | 98.2% | 95.9% | 103% | 111% | 96.4% | – | –
Cc1cc(C(=C2C=CC(=Nc3ccccc3)C=C2)c2ccc(Nc3ccccc3)cc2)ccc1N | -31.7% (active) | -75.4% (active) | -74.6% (active) | -55.4% (active) | -97.4% (active) | -60.4% (active) | -95.9% (active) | -65.6% (active) | -93.8% (active) | – | –
CCc1cccc(CC)c1N1C(=O)C=CC1=O | 104% | 113% | 93.8% | 105% | 100% | 110% | 98.1% | 112% | 106% | – | –
CN1CSC(=S)N(Cc2ccccc2)C1 | 84.8% | 24.9% | 98.1% | 95.5% | 100% | 95.4% | 96.8% | 85.8% | 11.3% | – | –
NC(CS/C(Cl)=C/Cl)C(=O)O (configuration not stated) | 85.5% | 86.8% | 103% | 85.9% | 84.7% | 64.1% | -60.9% (active) | 77.4% | -57.3% (active) | – | –
CC(=O)OC1CC2CCC1(C)C2(C)C (configuration not stated) | 98.9% | 96% | 93.5% | 103% | 103% | 93.2% | 106% | 92.6% | 101% | – | –

— PubChem BioAssay (NCI)
